# Data from PubChem BioAssay (NCI).
# About 83,000 compounds went through this panel and 20% of them were active in at least one assay; those are over-represented in the sample as a whole.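 48-hour exposure, single concentration, 96-well plates; percent growth endpoint where 0 means no net growth. Active: below 10.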 A number with no mark means an inactive call. Activity calls are given as the source filed them.
# Assays:
# Experiment in all cases: NCI-60 one-dose screen, 48 h (100 = growth as untreated, 0 = no growth, -100 = all killed)
# Details in all cases: 10 µM unless noted
# [1] = tested on: NCI-H226 lung
# [2] = tested on: NCI-H322M lung
# [3] = tested on: HOP-62 NSCLC
# [4] = tested on: NCI-H460 lung
# [5] = tested on: HOP-92 NSCLC
# [6] = tested on: NCI-H522 lung
# [7] = tested on: A549/ATCC NSCLC
# [8] = tested on: 786-0 renal
# [9] = tested on: DU-145 prostate
# [10] = tested on: K-562 leukemia
# [11] = tested on: MALME-3M melanoma
# [12] = tested on: MDA-MB-231 breast
# [13] = tested on: RXF 393 renal
# [14] = tested on: SF-268 CNS
# [15] = tested on: SF-295 CNS
# [16] = tested on: SF-539 CNS
# [17] = tested on: UACC-257 melanoma
# [18] = tested on: M14 melanoma
# [19] = tested on: HCT-15 colon
# [20] = tested on: COLO 205 colon
SMILES,growth [1],growth [2],growth [3],growth [4],growth [5],growth [6],growth [7],growth [8],growth [9],growth [10],growth [11],growth [12],growth [13],growth [14],growth [15],growth [16],growth [17],growth [18],growth [19],growth [20]
Clc1ccc2c(NCCCn3ccnc3)c3oc4ccccc4c3nc2c1,51.4%,40.7%,65.9%,-7.61% (active),33.1%,44%,34.4%,-9.95% (active),24.6%,8.56% (active),43.2%,36.7%,32.3%,45.3%,26.3%,27.4%,80.7%,61.7%,13.7%,
CCN1CCN(/C(=N\c2sc(-c3ccccc3)nc2-c2ccccc2)c2ccccc2)CC1,56.2%,91.8%,95.4%,72.1%,,71.6%,80.2%,51.2%,93.7%,32.8%,108%,79.9%,72.1%,89.2%,111%,87.8%,80.4%,81.1%,38.1%,84.5%
COc1cc(/C=C/C(=O)c2ccc(C(F)(F)F)cc2)ccc1Oc1nc(NCCO)nc(N2CCOCC2)n1,89.2%,101%,90.2%,98.7%,95%,86.8%,91.6%,100%,101%,6.49% (active),85.7%,92.9%,90.8%,87.3%,96%,98.2%,97.4%,97.6%,70.5%,
CCOC(=O)c1c(Nc2ccccc2)nn2c(N)c(C#N)c(-c3ccc(OC)cc3)nc12,42.3%,95.5%,61.3%,61.5%,47%,83.3%,69%,32.8%,66.3%,,61.1%,78.1%,46%,61.9%,42.8%,52.1%,95.4%,78.6%,84.6%,96.3%
CN1CCN(Cc2ccc(NC(=O)c3cncc(C#Cc4cnc5[nH]ncc5c4)c3)cc2C(F)(F)F)CC1,20.4%,45.8%,50.8%,11.1%,-12.2% (active),50.9%,34.3%,45.7%,32.8%,3.87% (active),-27.9% (active),-23.8% (active),-2.95% (active),37.7%,35.4%,13%,40.5%,8.74% (active),19.4%,
N#Cc1ccc(C(=O)CSc2nc(Nc3ccc(S(N)(=O)=O)cc3)c3ccccc3n2)cc1,105%,107%,99.2%,111%,111%,99.8%,108%,105%,107%,105%,106%,105%,109%,109%,102%,102%,101%,103%,100%,
Cc1ccc(/C=C/c2nn3c(-c4ccco4)nnc3s2)cc1C,106%,97.1%,100%,104%,93.9%,104%,94%,100%,103%,97.7%,104%,94.8%,112%,108%,97%,99%,99.2%,108%,96%,
O=C(N/N=C/c1ccc([N+](=O)[O-])o1)c1[nH]c2ccc(Br)cc2c1-c1ccccc1,15.8%,41.2%,24.2%,-31.4% (active),-4.17% (active),-26.3% (active),21.6%,-5.08% (active),16.2%,3.51% (active),23%,-2.79% (active),50.1%,24.8%,21.3%,4.34% (active),37.5%,-35.4% (active),9.3% (active),
COc1ccc(/C=N/Nc2ccnc3cc(Cl)ccc23)cc1Cl,69%,-64.1% (active),-42.9% (active),-79% (active),-57.6% (active),-73.7% (active),-41.6% (active),-94.9% (active),-57% (active),-52.8% (active),-78.5% (active),-71.3% (active),-58% (active),-64.7% (active),-53.1% (active),-90.4% (active),-84.4% (active),-84.5% (active),-20.4% (active),
Cc1sc2c(c1C)c(=O)nc1c(-c3nc(-c4ccc(F)cc4)no3)n[nH]n12,93.1%,103%,91.8%,107%,91.2%,100%,106%,99.4%,109%,103%,96.6%,95.5%,120%,103%,98.4%,93.7%,105%,107%,92.5%,
Fc1ccc(-c2nc(C(Cl)Cl)nc3cc(-c4ccccc4)nn23)cc1,,-41.6% (active),-19.5% (active),-67.6% (active),12.8%,-41.4% (active),-45.1% (active),70%,-18.2% (active),11.4%,-15% (active),11.8%,-70.1% (active),24%,6.38% (active),32.8%,1.45% (active),-40.7% (active),4.01% (active),-76.3% (active)
CN(C)CCCOc1c2ccc(Cl)cc2nc2c1oc1ccccc12,-0.673% (active),-13.1% (active),7.02% (active),7.64% (active),-4.3% (active),-39.6% (active),10%,6.22% (active),5.28% (active),0.751% (active),-81.2% (active),-7.6% (active),-66% (active),-9.41% (active),-19.2% (active),-58.9% (active),-18.5% (active),-84.2% (active),-21.6% (active),
Cc1cc2nc3c4cc(Cl)ccc4n(CC(=S)NCCN(C)C)c3nc2cc1C,-60.4% (active),40.1%,50.1%,-90.2% (active),-6.84% (active),-49.4% (active),-69.9% (active),-95.6% (active),-51.6% (active),-43.6% (active),-49.2% (active),-71.8% (active),-67.8% (active),26.8%,-50.4% (active),-94.3% (active),-17.2% (active),-90.1% (active),-76.3% (active),
N=C1CC(=O)NN1C(=O)CSc1nc2sc3c(c2c(=O)n1-c1ccc(Cl)cc1)CCCC3,103%,103%,90.3%,101%,80.1%,102%,102%,94.2%,111%,94.6%,90.5%,87.7%,119%,99.7%,97.6%,97.3%,106%,99.3%,106%,
O=C(NNc1nc2cc(F)ccc2n2c(CN3CC4(COC4)C3)ccc12)c1cnccn1,7.31% (active),22.7%,23%,-7.69% (active),45.2%,2.26% (active),13.2%,-6.84% (active),24.8%,13.4%,19.5%,30.6%,39.2%,22.8%,14.3%,3.55% (active),-8.36% (active),-26.4% (active),33.1%,
Cn1cc(-c2cc(N)n3nc(-c4cn(C)c5ccc(F)cc45)cc3n2)c2cc(F)ccc21,106%,71.2%,92%,-23.2% (active),75.7%,28.6%,18.5%,-87.7% (active),44.8%,-26.2% (active),90.8%,3.73% (active),26.2%,19.6%,80.1%,-58.5% (active),101%,20.3%,4.58% (active),
Nc1nc(N)c2c(n1)NC(c1ccc(F)cc1)CC(c1ccc(Nc3nc(NCCO)nc(Nc4ccc(Cl)cc4)n3)cc1)=N2 (configuration not stated),22.2%,29.1%,68.1%,-54.5% (active),-65.5% (active),-18.4% (active),57%,-71.1% (active),12.2%,0.513% (active),-60.4% (active),-75.8% (active),-77.4% (active),38.7%,9.06% (active),-78.9% (active),106%,-66.1% (active),-48.3% (active),
Clc1ccc(Cc2nnc3sc(-c4cccnc4)nn23)cc1,93%,87.8%,107%,103%,91.9%,89.5%,98.2%,92.6%,101%,87.1%,108%,93.6%,85.9%,96.4%,99.9%,92.5%,109%,106%,99.6%,
c1ccc(CNc2ncnc3ccc(-c4cnc5[nH]ncc5c4)cc23)cc1,55.7%,59.3%,60.7%,65.7%,57.9%,60.9%,37.5%,61.8%,49.6%,,103%,63.7%,33.8%,58.2%,74.1%,69.9%,95.4%,94.8%,77%,94%
NC(=O)c1cc(-c2ccc3ncnc(N4CCc5cc(F)c(Cl)cc54)c3c2)cnc1N,9.39% (active),-3.06% (active),27.9%,20%,15.8%,19.1%,16.9%,12.8%,14.3%,35.2%,25.1%,34.5%,-17.5% (active),27.6%,25.3%,-23.4% (active),54.8%,38.3%,25.8%,
COc1cc(/C=C/C(=O)c2cc(OC)c(OC)c(OC)c2)ccc1Oc1nc(NCCO)nc(N2CCOCC2)n1,-1.45% (active),24%,1.11% (active),-51.6% (active),13.5%,-11.1% (active),6.84% (active),-5.28% (active),12.6%,8.97% (active),29%,19.4%,-25.7% (active),9.81% (active),12.6%,-5.48% (active),47.8%,-19.1% (active),-9.13% (active),
N#Cc1c(-c2ccc(Cl)cc2)nc(SCc2ccc([N+](=O)[O-])cc2)nc1N1CCNCC1,,40.5%,57.1%,-66.6% (active),-8.29% (active),64.1%,5.31% (active),-50% (active),0.384% (active),-32.2% (active),48.4%,-77.7% (active),-4.17% (active),35.3%,78.9%,-23% (active),43.5%,-81% (active),1.91% (active),
C#Cc1nc(C2=C(C)C(O)CC2)cs1 (configuration not stated),,111%,103%,113%,115%,97.2%,100%,-87.8% (active),110%,114%,109%,112%,95.6%,108%,113%,108%,102%,101%,98.9%,118%
N#Cc1nc(-c2ccccc2)oc1S(=O)(=O)N1CCCCC1,,104%,110%,110%,55.7%,-62% (active),98.7%,24.7%,41.6%,,-68.8% (active),20.6%,-71.8% (active),110%,107%,77.3%,94.1%,-15.2% (active),-35.3% (active),
O=C(CSc1nccc(=O)[nH]1)Nc1ccc(-c2nc3ccccc3[nH]2)cc1,,98.2%,94.3%,110%,103%,104%,110%,101%,106%,105%,101%,102%,128%,115%,115%,98.9%,108%,110%,108%,
Clc1ccc2c(NCCCN3CCOCC3)c3oc4ccc(Cl)cc4c3nc2c1,,48.5%,67.2%,13%,43.6%,44.9%,53.9%,-22.4% (active),57.2%,2.23% (active),89.3%,50.3%,22.2%,68.5%,35%,41.7%,102%,97.5%,4.4% (active),44.5%
O=C(Oc1ccc2ccc(=O)oc2c1)c1ccc(Cl)cc1,,99%,108%,103%,95.2%,105%,94.2%,100%,108%,115%,102%,103%,116%,106%,101%,101%,106%,107%,97.9%,114%
CN(C)c1ccc(-c2c(NC(C)(C)C)nc3c(OCCc4ccccc4)cccn23)cc1,,12.2%,25.1%,3.22% (active),-27.5% (active),5.7% (active),23.2%,20.8%,33.2%,3.1% (active),12.9%,25.5%,-25.8% (active),56.6%,-12.7% (active),17.8%,3.18% (active),29.7%,0.0072% (active),-84.6% (active)
CS(=O)(=O)c1ccc(-c2nc3ccccn3c2C=Nc2ccc(Cl)cc2)cc1,,76.7%,82.8%,57.7%,98.5%,58.6%,72.1%,69.5%,61.3%,23.6%,93.6%,85.5%,105%,75.4%,87.9%,84.1%,88.4%,43.8%,34.3%,99.6%
